# Out of some 350,000 compounds screened, about 31,000 (8.9%) were called active. Where a call stands in place of a potency, no number is given. Another 15% or so got no clear call; they are omitted. This excerpt belongs to a sample that is enriched for actives. A number with no mark means an inactive call. Calls come from the whole dose curve; as a rule, active = well fitted inhibition curve with a large enough effect; inconclusive = small, poorly fitted or top-dose-only effect; inactive = no such curve, though single readings can be large or run the other way.
# Biological target: Histone-lysine N-methyltransferase EHMT2 (Homo sapiens) (UniProt Q96KQ7)
# Sequence (Q96KQ7 913-1193 limits assumed): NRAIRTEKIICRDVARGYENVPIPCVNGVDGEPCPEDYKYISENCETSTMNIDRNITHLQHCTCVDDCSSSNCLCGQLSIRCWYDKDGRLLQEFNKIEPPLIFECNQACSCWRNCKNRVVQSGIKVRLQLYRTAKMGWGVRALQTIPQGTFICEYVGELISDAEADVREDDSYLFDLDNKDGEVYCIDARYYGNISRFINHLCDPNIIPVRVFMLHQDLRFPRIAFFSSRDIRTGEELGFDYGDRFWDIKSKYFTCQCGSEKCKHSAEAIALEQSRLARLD
# Assay: qHTS Assay for Inhibitors of Histone Lysine Methyltransferase G9a; note: nearly all actives have a fitted effect of over 75% in size
# Settings: G9a H3K9 monomethylation, AlphaScreen, 2 h; series mostly up to 59 µM
# Summary of the method: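 Signal arises when biotinylated H3K9 peptide, once monomethylated, bridges streptavidin donor and antibody-captured acceptor beads. Enzyme at 20 nM was preincubated 15 min with test compounds; peptide 500 nM and SAM 20 uM then reacted for 2 h.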
# Potency is the fitted concentration of half-maximal effect.
Compound,Potency,"activity, negative = inhibition"
C/C(=N\OC(=O)c1ccccc1)c1c(C)nc2cc(C)ccn12,50.1 µM (active),
CCc1ccc(C2C(C(=O)Nc3ccccc3)=C(C)Nc3c(C(=O)Nc4ccc(C)cc4)cnn32)cc1 (stereo not drawn),inactive,
CC(C)OCCCn1c(SCC(=O)c2ccccc2)nc2c(sc3ccccc32)c1=O,inactive,
COc1ccccc1-c1cc2nc(C)c(CCC(=O)NC3CCCCC3)c(C)n2n1,inactive,
O=C1CCCC2=C1C(c1cccs1)CC(=O)N2c1ccc(F)cc1 (stereo not drawn),inactive,
COc1ccccc1/C=C/C(=O)OCC(=O)NC1CCCCCC1,,25.2% [at 2.33 µM]
Cc1cc(F)ccc1NS(=O)(=O)c1ccc(-n2cccn2)cc1,inactive,
Cc1ccc2c(c1)N(CC(=O)NCC1CCCO1)C(=O)CO2 (stereo not drawn),inactive,
Cc1c(C(=O)OCC(=O)N2CCCC2=O)oc2ccccc12,inactive,
Cc1ccc(S(=O)(=O)N(C)C)cc1NC(=O)COC(=O)/C=C/c1cccs1,28.2 µM (active),
COc1ccc2c(C)c(CCC(=O)NCc3ccc(OC)c(OC)c3)c(=O)oc2c1,inactive,
COCCNC(=O)c1ccc(S(=O)(=O)c2ccc(Cl)cc2)c(NC(C)=O)c1,inactive,
CC(C)c1ccc(C2C(C(=O)c3ccco3)=C(O)C(=O)N2CC2CCCO2)cc1 (stereo not drawn),44.7 µM (active),
CCc1noc(C)c1C(=O)Nc1nc2ccc(OC)cc2s1,,-2.24% [at 12.7 µM]
COc1ccc(OC)c(/C=C/C(=O)c2ccc3c(c2)OCO3)c1,,13.7% [at 12.7 µM]
COc1cccc(CN2CCNC(=O)C2CC(=O)N(C)CCc2ccccn2)c1 (stereo not drawn),44.7 µM (active),
COc1cc(OC)c(-n2c(C)cc(C=O)c2C)cc1Cl,inactive,
CN(CC1CCCN(CCc2cccc(C(F)(F)F)c2)C1)C(=O)c1ccc2nc[nH]c2c1 (stereo not drawn),inactive,
O=C(Nc1ccc2c(c1)OCCO2)c1ccc(Cl)c(S(=O)(=O)N2CCCCC2)c1,,-22.9% [at 12.7 µM]
COc1ccc(/C=C/c2nc(C#N)c(NCc3ccc(F)cc3)o2)cc1OC,inactive,
CC1=C(C(=O)Nc2ccccc2)C(c2cccs2)C(C#N)=C(SCC#N)N1 (stereo not drawn),12.6 µM (active),

Compound,Potency,"activity, negative = inhibition"
O=C(COC(=O)/C=C/c1ccc(OC(F)F)cc1)NC1CCCCC1,inactive,
O=C(Nc1ccc(Br)cc1)c1cc2nc(-c3ccccc3)cc(-c3ccccc3)n2n1,inactive,
CN1CCN(S(=O)(=O)c2ccc3[nH]cc(C(=O)O)c(=O)c3c2)CC1,56.2 µM (active),
O=c1[nH]c(-c2cccs2)nc2ccccc12,inactive,
CCOC(=O)[C@H]1[C@H]2COc3ccc(C)cc3[C@@H]2N2C(=O)CN(Cc3ccc(F)cc3)C(=O)[C@@]12C,,9.53% [at 0.501 µM]
COc1ccc(Cc2nc3ccc(C(=O)NCC4CCOCC4)cc3o2)cc1OC,inactive,
S=C(Nc1cccc(Br)c1)N1CCn2cccc2C1c1cccnc1 (stereo not drawn),50.1 µM (active),
COc1cccc(-c2nnc3n(CCc4ccccc4)c(=O)c4ccccc4n23)c1O,inactive,
CCN1C(=O)c2cccc3c(N)ccc1c23,39.8 µM (active),
Cc1nc2c(c(C)nn2-c2ccccc2)c(C)c1CCC(=O)NCCc1ccc(Cl)cc1,inactive,
COc1ccc(C(=O)Nc2ccc(F)cc2F)cc1,,29.4% [at 12.7 µM]
CCS(=O)(=O)Nc1ccc(C2=NN(C(C)=O)C(c3cccs3)C2)cc1 (stereo not drawn),,7.26% [at 102 µM]
COc1ccc(CCn2c(=N)c(C(=O)NCC3CCCO3)cc3c(=O)n4cccc(C)c4nc32)cc1OC (stereo not drawn),,-20.3% [at 102 µM]
COC(=O)c1ccc(C2CC(=O)Nc3cc(OC)c(OC)cc32)cc1 (stereo not drawn),inactive,
CCSc1ncc(Cl)c(C(=O)Nc2cc(C)ccc2C)n1,inactive,
CCOC(=O)C(=O)Nc1nc(-c2ccccc2)c(CC)s1,inactive,
CSc1ccccc1NC(=O)c1cnc2sc(C)cn2c1=O,inactive,
CCC1(C)CC(=O)c2c(ccc3oc(C(=O)Nc4ccc(C(C)=O)cc4)c(C)c23)O1 (stereo not drawn),inactive,
COc1ccccc1-c1cc(C(F)(F)F)nc(S(=O)(=O)CCCC(=O)Nc2ccc(F)cc2F)n1,inactive,
CCOCCCn1c(SCC(=O)Nc2ccc(CC)cc2)nc2ccccc2c1=O,inactive,
COc1ccc(S(=O)(=O)N2CCCCCC2)cc1C(=O)N(C)Cc1cccc(OC)c1OC,inactive,

Compound,Potency,"activity, negative = inhibition"
O=C(C1=C(O)C(=O)N(c2ncccn2)C1c1cccs1)c1ccco1 (stereo not drawn),10 µM (active),
COc1cccc(NCCC(=O)c2cccc([N+](=O)[O-])c2)c1,35.5 µM (active),
O=C(CSc1nnc(-c2cnccn2)n1Cc1ccco1)c1ccc(Cl)c(Cl)c1,50.1 µM (active),
O=C(Nc1cccc([N+](=O)[O-])c1)Nc1ccc(Cl)cn1,inactive,
Cc1cc([N+](=O)[O-])ccc1NC(=O)c1ccc(NC(=O)C(C)C)cc1,inactive,
CC1CCCN(c2csc3ccc(F)cc3c2=O)C1 (stereo not drawn),inactive,
O=C(N/N=C/c1cccc([N+](=O)[O-])c1)c1ccncc1,inactive,
CCOc1cc(C(=S)N2CCOCC2)ccc1OS(=O)(=O)c1ccc(Br)cc1,inactive,
Cc1cc(NS(=O)(=O)c2ccc3oc(=O)c4ncn(C)c4c3c2)ccc1Br,inactive,
O=S(=O)(Nc1ccc(-c2ccc(N3CCOCC3)nn2)cc1)c1cc(Cl)ccc1Cl,,-28.8% [at 2.33 µM]
CC(C)CC(NS(=O)(=O)c1ccc2c(c1)oc(=O)n2C)C(=O)NCc1ccccc1Cl (stereo not drawn),inactive,
COC(=O)Cc1ccc(NC(=S)NCc2ccccc2)cc1,inactive,
O=C(CCC(=O)c1ccccc1)NCc1cccc(C(F)(F)F)c1,inactive,
CN(Cc1nc2ccccc2s1)C(=O)c1ccc(F)cc1,inactive,
c1ccc(-c2oc3ncnc(N4CCOCC4)c3c2-c2ccccc2)cc1,,-7.86% [at 12.7 µM]
C/C(=N/Nc1nc(-c2ccccc2)c(CC(=O)O)s1)c1ccccc1,1.78 µM (active),
COCCCN(C(=O)CSCc1ccc(C)cc1)c1c(N)n(Cc2ccccc2)c(=O)[nH]c1=O,,-49.2% [at 102 µM]
COc1ccc(-c2nc(CN3CCC(C(=O)NCc4ccccc4)CC3)c(C)o2)cc1OC,inactive,
O=C(NCCc1c[nH]c2ccccc12)C(=O)NCC1CCCO1 (stereo not drawn),inactive,
CNC(=S)N1N=C(c2ccccc2)CC1c1ccc(Br)cc1 (stereo not drawn),inactive,
CC1Cc2cc(/C(O)=C3\C(=O)C(=O)N(CCN4CCOCC4)C3c3ccccc3F)ccc2O1 (stereo not drawn),inactive,
